# Source: PubChem (National Center for Advancing Translational Sciences (NCATS))
# In the library only some 11% were active in any assay of this set; here they are far more common.
# ALDH1A1 inh – inhibitors of human aldehyde dehydrogenase 1A1; Purified ALDH1A1, NADH fluorescence, propionaldehyde substrate; Potency, µM (highest dose often 75.3 µM), without a hit: top-dose activity, negative = inhibition, actives largely listed as inhibitors; 220,000 tested, 7.3% active;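 note: potency is the fitted concentration of half-maximal effect; plate controls were no enzyme wells and a reference inhibitor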
# HPGD inh – HPGD (human) dehydrogenase inhibition | P15428 | purified HPGD, NADH fluorescence kinetic, PGE2 substrate | Potency, µM, for the others: top-dose activity change, negative = inhibition, hits mostly inhibitors | 150,000 tested, 4.3% active | AID 894; note: potency is the fitted concentration of half-maximal effect
#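 20 nM HPGD preincubated 15 min at room temperature with compound in 50 mM Tris-HCl pH 8, 0.01% Tween 20. Started with 1 mM NAD+ and 30 uM prostaglandin E2; NADH fluorescence (360/450 nm) read 5 times over 30-s intervals, last minus first.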
# PNC assembly inh – perinucleolar compartment assembly inhibition; PC3M PTB-GFP, PNC prevalence imaging, 16 h; active compounds read low; activity change (PNC), negative = inhibition, % at 10 µM; 140,000 tested, 3.1% active;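 active = readout at or below -70, meaning at least 70% loss of cells showing the perinucleolar compartment, a nuclear body marking cancer cells; inconclusive = readout between -30 and a set limit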;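 note: plate controls were DMSO wells for no effect and camptothecin positive control wells for full effect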
#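 Read-out is percentage of cells bearing a perinucleolar compartment, from automated 20x imaging of fixed, Hoechst-stained PC3M PTB-GFP cells. Cells were seeded 4 h, then exposed 16 h to compound (23 nl of library stock) in duplicate plates.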
# IMPase Li inh – cell-permeable IMPase inhibitors with lithium potentiation; CHO-M1 cells, IP1 TR-FRET (IP-One), carbachol + lithium; Potency, µM (highest dose often 59.4 µM), for the others: at the highest dose activity, negative = IMPase inhibition, most hits filed as inhibitors; 210,000 tested, 0.35% active; active = well fitted inhibition curve with a large enough effect; inconclusive = small, poorly fitted or top-dose-only effect; inactive = no such curve, though single readings can be large or run the other way;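 note: IP1 builds up when IMPase is blocked and the TR-FRET signal falls; potency is the fitted concentration of half-maximal effect; plate controls were basal vehicle for no effect and high inhibitor control for full effect; nearly all actives have a fitted effect of over 50% in size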
#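 CHO cells stably expressing M1 receptor (2000/well, cultured 16–30 h) treated 30 min at 37C with compound plus low lithium. Cytosolic IP1 by TR-FRET (665/620 ratio and 620 channel) after 10 min lysis; AC50 by Hill fit.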
# IMPase cell inh – cell-permeable inhibitors of inositol monophosphatase (IMPase). 120,000 tested, under 10 active. inhibition (IP1 accumulation), % at 46.1 µM. P97697. CHO-M1 cells, IP1 accumulation, HTRF TR-FRET ratio; active = well fitted curve in the direction sought with a large enough effect in the signal ratio, not every such curve was filed as active; inconclusive = small, poorly fitted or top-dose-only effect, or a change in a side signal; inactive = no such curve, though single readings can be large or run the other way; the % refers to the signal ratio;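 note: cells stimulated with carbachol in lithium chloride buffer; plate controls were DMSO basal wells for no effect and reference inhibitor wells for full effect; higher means more IMPase inhibition seen as more IP1 and lower FRET ratio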
# Target sequence (P97697 whole entry, looked up): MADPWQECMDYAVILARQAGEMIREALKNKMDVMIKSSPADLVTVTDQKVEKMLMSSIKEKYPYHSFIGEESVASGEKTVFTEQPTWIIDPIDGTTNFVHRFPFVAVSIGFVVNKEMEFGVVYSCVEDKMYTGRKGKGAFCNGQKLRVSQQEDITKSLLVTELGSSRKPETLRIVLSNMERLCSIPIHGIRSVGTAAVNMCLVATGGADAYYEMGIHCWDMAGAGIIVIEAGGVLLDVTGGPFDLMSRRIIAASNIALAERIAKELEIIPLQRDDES
#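 CHO-M1 cells (CHO stably expressing M1 receptor), compound up to 46 uM final, stimulated with carbachol (50 uM as added) in buffer with 50mM LiCl, pH 7.4, 30 min at 37C. Cytosolic IP1 read by TR-FRET; AC50 from Hill fits.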
# * marks the source's active call; other numbers are inactive results; ? = inconclusive; . = not tested or not shown; [ ] = another dose, or the depositor's remark. Unless noted, calls come from the whole dose curve; as a rule, active = well fitted inhibition curve with a large enough effect (not every such curve was filed as active); inconclusive = small, poorly fitted or top-dose-only effect, or another doubt; inactive = no such curve, though single readings can be large or run the other way. Unless noted, % is set by controls: 0 for no effect and ±100 for the full control effect.
SMILES,ALDH1A1 inh,HPGD inh,PNC assembly inh,IMPase Li inh,IMPase cell inh
Cc1cccn2c(=O)c(/C=C(\C#N)C(=O)NCc3ccco3)c(N3CCCC(C)C3)nc12 (configuration not stated),25µM*,16µM*,?,23%,-4
Nc1nnc(Cc2ccccc2)s1,11µM*,-9%,31,-11%[38.3 µM],0
C[C@@H]1CC[C@H]2C(=O)NC[C@@H](O)CN2[C@@H]1c1ccc(Br)cc1,1%[13.5 µM],.,.,.,.
O=C(NCCCCc1ccccc1)C12CN(Cc3ccccc3)CC1C(c1ccc([N+](=O)[O-])cc1)=NO2 (configuration not stated),11µM*,-18%,22,10%,10
COC(=O)[C@@]1(Cc2ccc(OC)cc2)[C@H]2c3cc(C(=O)N(C)C)n(Cc4ccc(Cl)c(C(F)(F)F)c4)c3C[C@H]2CN1C(=O)c1ccccc1,-9%,-9%,.,-2%,.
CN(C(=O)c1cnc(N2CCN(c3ncccn3)CC2)c2ccccc12)c1ccc(Cl)cc1,9%,22µM*,4,13%[38.3 µM],-12
CCN1C(=O)[C@H]2[C@H]3[C@H](O)[C@H](O)C/C(=N/OCC(C)C)[C@@H]3CC[C@@H]2C1=O,9%[13.5 µM],.,.,.,.
CCNC(=S)N=Nc1c(O)n(Cc2ccc(Cl)cc2)c2ccccc12,3.5µM*,-22%,-21,3%,.
CCOCCCNC(=O)C(c1ccc(OC)cc1)N(Cc1ccc2c(c1)OCO2)C(=O)c1ccccn1 (configuration not stated),-2%,.,.,6%,.
O=C(NCc1ccco1)c1ccc(Br)s1,?,16µM*,-15,3%[38.3 µM],-1
COc1ccc2cc(CN(CCc3ccccc3)Cc3nnnn3CC3CCCO3)c(=O)[nH]c2c1 (configuration not stated),0.28µM*,-17%,19,-13%[38.3 µM],8
CC(C)n1c(=S)[nH]c2c1c(=O)[nH]c(=O)n2C,2µM*,8.9µM*,16,2%[38.3 µM],3
CC1CCC2C(=O)OC(Cc3ccccc3)CN2C1c1ccc(Br)cc1 (configuration not stated),1%[13.5 µM],.,.,.,.
CC#C[C@]1(O)CC[C@H]2[C@@H]3CCC4=CC(=O)CCC4=C3[C@@H](c3ccc(N(C)C)cc3)C[C@@]21C,-14%,0%,-17,12%,.
C=CC#CC[N+]1(CC#Cc2ccccc2)CCOCC1,?,25µM*,-14,17%,.
CCCC1c2c(ccc3ccccc23)Oc2ccc3ccccc3c21,-8%[13.5 µM],-6%,.,-2%,.
O=C(NCCN1CCOCC1)c1ccc(F)cc1,1%,-9%,15,6%[38.3 µM],-4
O=C(c1ccco1)N1CCC2(CC1)CN(c1ccccn1)C2,?,?,.,11%,.
COc1ccccc1N1CCN(CC(=O)Nc2ccc3c(c2)OCCO3)CC1,22µM*,.,.,-1%,.
Cc1ccc(NS(=O)(=O)c2cc([N+](=O)[O-])ccc2NNC(=S)Nc2cc(C)ccc2C)c(C)c1,2.8µM*,7.9µM*,?,10%,.
